The values below come from PubChem BioAssay (Tox21).

Test [1] can be described thus: qHTS assay to identify small molecule agonists of the vitamin D receptor (VDR) signaling pathway - cell viability counter screen (AID 743224). Further: series mostly up to about 63 µM; nearly all actives have a fitted effect of over 50% in size. Put shortly: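 In parallel with the bla FRET readout, cytotoxicity toward VDR-bla cells after 16 h compound exposure was assessed by CellTiter-Glo, with luminescence recorded after a 30 min room-temperature incubation.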
In general terms: Quantitative high-throughput screening tests each substance at several concentrations.

Test [2] can be described thus: qHTS assay to identify small molecule antagonists of the vitamin D receptor (VDR) signaling pathway - cell viability counter screen (AID 743225). Further: nearly all actives have a fitted effect of over 50% in size. Put shortly:
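Parallel cytotoxicity test: VDR-UAS-bla HEK 293T, 3 nM (final) 1-alpha,25-dihydroxyvitamin D3 with test compound, 16 h, 37C. Endpoint is CellTiter-Glo luminescence in the same wells.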

The nature of test [3]: qHTS assay to identify small molecule agonists of the NFkB signaling pathway (AID 1159509; active means well fitted curve in the direction sought with a large enough effect in the signal ratio in the repeat runs, not every such curve was filed as active; the % refers to the signal ratio; further: series mostly up to about 61 µM). Put shortly:
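Beta-lactamase reporter assay run in quantitative high-throughput format on an NF-kB-responsive ME-180 line, with 5 hr compound treatment and a FRET-based blue/green fluorescence readout.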

A short description of test [4]: qHTS assay to identify small molecule agonists of the NFkB signaling pathway - cell viability counter screen (AID 1159515; calls by dose curve; further: series mostly up to about 61 µM; nearly all actives have a fitted effect of over 55% in size). Summed up: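 Plate 2,000 NFkB-bla ME-180 cells/well; incubate overnight. Add compounds, 5 hr at 37 C. Add FRET substrate, 1.5 hr RT. Add CellTiter-Glo, 30 min RT; read luminescence.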
Test [5] is described as follows: qHTS assay to identify small molecule agonists of the endoplasmic reticulum stress response signaling pathway (AID 1159516; active means well fitted activation curve with a large enough effect in the signal ratio in the repeat runs, not every such curve was filed as active; the % refers to the signal ratio). Put shortly:
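Beta-lactamase expression from the ER stress response element in HeLa reporter cells is quantified with the LiveBLAzer B/G FRET substrate, read at 405 nm excitation after 2 hr at room temperature, following 5 hr compound treatment at 37 C.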

The nature of test [6]: qHTS assay to identify small molecule agonists of the endoplasmic reticulum stress response signaling pathway - cell viability counter screen (AID 1159517; calls by dose curve; further: series mostly up to about 61 µM; nearly all actives have a fitted effect of over 50% in size). Put shortly:
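After overnight attachment, ESRE-bla HeLa cells were treated with Tox21 library compounds for 5 hr. CellTiter-Glo luminescence, read 30 min post-addition at room temperature, reported viability.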

The nature of test [7]: qHTS assay to identify small molecule antagonists of the retinoid-related orphan receptor gamma (ROR-gamma) signaling pathway - cell viability counter screen (AID 1159520). Further: nearly all actives have a fitted effect of over 50% in size. Put shortly: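 Cytotoxicity was read from cellular ATP (CellTiter-Glo luminescence) after 16 hr at 37 C with 1 uM doxycycline induction. The inducer was added 2 hr after compound transfer to Tet-on ROR gamma CHO cells.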

Test [8] deals with Nuclear receptor ROR-gamma (Homo sapiens) (UniProt P51449). As to the kind of experiment: qHTS assay to identify small molecule antagonists of the retinoid-related orphan receptor gamma (ROR-gamma) signaling pathway (AID 1159521; further: nearly all actives have a fitted effect of over 50% in size; further: potency means the concentration at half of the fitted maximal effect). Summed up: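 Decreased RORE-driven luciferase luminescence indicates antagonism. Tet-on RORγ CHO cells received compound, then 1 uM final doxycycline 2 h later; signal read after 16 h incubation.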

Test [9] in a line: qHTS assay to identify small molecule agonists of the AP-1 signaling pathway - cell viability counter screen (AID 1159525; calls by dose curve; further: nearly all actives have a fitted effect of over 55% in size). Put shortly:
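Intracellular ATP by Cell Titer Glo luminescence (30 min, RT) in the same ME-180 AP-1-bla wells after the 5 h compound exposure at 37 °C. Normalised to tetra n-octyl ammonium bromide and DMSO controls.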

Test [10] in a line: qHTS assay to identify small molecule agonists of the AP-1 signaling pathway (AID 1159526; calls by dose curve).
Test [11] deals with Retinoic acid receptor RXR-alpha (Homo sapiens) (UniProt P19793). The test is described as follows: qHTS assay to identify small molecule agonists of the RXR signaling pathway (AID 1159527; calls by dose curve; further: nearly all actives have a fitted effect of over 35% in size; further: potency means the concentration at half of the fitted maximal effect). Summed up: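 16 hr incubation of compound-treated RXR-alpha-UAS-bla HEK 293T cells (2% charcoal-stripped FBS, 37 C) preceded a 2 hr room-temperature LiveBLAzer FRET substrate step and blue/green fluorescence measurement.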

A short description of test [12]: qHTS assay to identify small molecule agonists of the RXR signaling pathway - cell viability counter screen (AID 1159529). Put shortly:
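In this parallel viability measure, GeneBLAzer RXR-alpha HEK 293T cells (2% charcoal-stripped FBS) were given a 5 hr preincubation, treated with compounds 16 hr at 37 C, and read by CellTiter-Glo luminescence.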

A short description of test [13]: qHTS assay to identify small molecule antagonists of the retinoid acid receptor (RAR) signaling pathway - cell viability counter screen (AID 1159551). Further: nearly all actives have a fitted effect of over 35% in size. Put shortly:
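Viability of C3RL4 cells is quantified from ATP by luminescence after 6 h treatment at 37 C with compounds and 1 uM retinol.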

The nature of test [14]: qHTS assay to identify small molecule antagonists of the retinoic acid receptor (RAR) signaling pathway (AID 1159552; further: nearly all actives have a fitted effect of over 50% in size). Put shortly:
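C3RL4 RARE-luc cells, overnight plating; retinol 1 uM final added right after compound; 6 hr 37 C; luciferase read at 30 min RT.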

The nature of test [15]: qHTS assay to identify small molecule agonists of the retinoic acid receptor (RAR) signaling pathway (AID 1159553). Further: potency means the concentration at half of the fitted maximal effect. Put shortly:
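Compounds dissolved in DMSO were pinned onto C3RL4 cells seeded the previous day, and plates were held 6 hr at 37 C. RARE-driven luciferase output was then read by luminescence.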

Values joined by “and” are separate entries in the source; they are usually repeats but may differ in a detail not shown here. Equal values may be shown once. Results filed as inconclusive are left out. The source holds several records for some structures; these can differ, active in one and inactive in another. Active and inactive are the calls of the source. Unless noted, the call rests on the fitted dose curve; in most records, active means well fitted curve in the direction sought with a large enough effect in the repeat runs; inconclusive means weak or mixed curves; inactive means no such curve, though single readings can be large; an effect the other way counts as inactive or inconclusive.

Retinoic acid receptor RXR-alpha (Homo sapiens), sequence (P19793 whole entry, looked up): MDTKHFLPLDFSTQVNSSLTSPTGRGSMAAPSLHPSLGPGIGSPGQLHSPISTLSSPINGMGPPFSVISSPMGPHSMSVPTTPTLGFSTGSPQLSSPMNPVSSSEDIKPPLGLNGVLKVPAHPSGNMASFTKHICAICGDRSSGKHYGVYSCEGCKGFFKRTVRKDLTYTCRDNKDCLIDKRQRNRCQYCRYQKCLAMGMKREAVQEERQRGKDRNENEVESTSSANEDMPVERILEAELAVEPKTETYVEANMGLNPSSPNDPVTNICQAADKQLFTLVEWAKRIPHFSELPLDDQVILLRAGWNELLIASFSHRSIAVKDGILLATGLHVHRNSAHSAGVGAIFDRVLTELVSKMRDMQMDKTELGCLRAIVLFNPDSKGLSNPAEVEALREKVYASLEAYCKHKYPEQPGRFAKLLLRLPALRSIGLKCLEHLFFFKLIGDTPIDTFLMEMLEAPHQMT

`CC1(C)OC[C@@H]2O[C@@]3(C(=O)O)OC(C)(C)O[C@H]3[C@@H]2O1`: the call in [1], in test [2], in [3], in [4], in test [5] and in [7] was inactive. For the same compound, the compound was classed as inactive in test [9], in [12], in test [13] and in test [14]. The Potency entry in test [6], in test [8], in [10] and in test [15] was “inactive” each time. For the same compound, the Potency in [11] was 21.9 µM (active) and inactive.
`CC(=O)OCCOC(C)=O`: the compound was called inactive in test [1], in test [2], in test [3], in test [4], in test [5] and in test [7]. The result in test [9], in test [12] and in test [13] was inactive. For the same compound, the Potency result in test [6], in [8], in test [10] and in [11] was “inactive” each time.
Take `O=S(=O)(O)c1ccccc1`: the compound was called inactive in [1], in test [2], in test [3], in test [4], in test [5] and in test [7]. For the same compound, the compound was classed as inactive in test [9], in test [12], in [13] and in [14]. For the same compound, the Potency result in test [6], in test [8], in [10], in test [11] and in test [15] was “inactive” each time.
Take `C[C@]12CC[C@@H]3c4ccc(O)cc4CC[C@H]3[C@@H]1C[C@@H](O)[C@@H]2O`: the outcome in [1], in test [2], in test [3], in test [4], in test [5] and in test [7] was inactive. In addition, the compound was called inactive in [9], in test [12] and in test [13]. Also, the Potency result in test [6], in test [8], in test [10], in test [11] and in [15] was “inactive” each time.
Turning to `CCCCCCC=O`, the compound was classed as inactive in [1], in test [2], in [3], in test [4], in [5] and in test [7]. The outcome in [9], in test [12], in test [13] and in test [14] was inactive. Further, the Potency entry in test [6], in [8], in test [10], in [11] and in test [15] was “inactive” in each case.
Turning to `Nc1ccc(Cl)c(N)c1`, the compound was classed as inactive in [1], in [2], in test [3], in test [4], in [5] and in [7]. Besides, the compound was called inactive in [9], in [12], in test [13] and in test [14]. Moreover, the Potency entry in [6], in [8], in test [10] and in [11] was “inactive” in each case. The Potency in [15] is 68.6 µM (active).
On to `CCCCCCCCCCO`, for which the outcome in test [1], in test [2], in [3], in [4], in test [5] and in [7] was inactive. Also, the result in test [9], in test [12], in test [13] and in test [14] was inactive. The Potency entry in test [6], in test [8], in test [10], in test [11] and in test [15] was “inactive” throughout.
For the compound `CN(C)c1ccc(O)c2c1C[C@H]1C[C@H]3[C@H](N(C)C)C(=O)C(C(N)=O)=C(O)[C@@]3(O)C(=O)C1=C2O`, the result in [1], in [2], in test [3], in test [4], in test [5] and in test [7] was inactive. The call in test [9], in [12] and in [13] was inactive. Moreover, the Potency entry in test [6], in test [10] and in test [11] was “inactive” in each case. In test [8], the Potency was 21.7 µM (active) and 26.6 µM (active).
`COc1ccc(C)cc1N`: the compound was called inactive in test [1], in test [2], in test [3], in test [4], in test [5] and in test [7]. Moreover, the call in test [9], in [12], in [13] and in [14] was inactive. Moreover, the Potency result in [6], in test [8], in test [10], in test [11] and in test [15] was “inactive” throughout.
In the case of `C=CC(C)CCCC(C)(C)O` (stereo not given), the call in test [1], in [2], in test [3], in test [4], in [5] and in test [7] was inactive. Besides, the call in [9], in [12], in [13] and in test [14] was inactive. Moreover, the Potency result in test [6], in test [8], in test [10], in test [11] and in test [15] was “inactive” in each case.
